CtBP-E1A blk: qHTS Assay for Inhibitors of the CtBP/E1A Interaction | AID 651724, 2012 | 340,000 tested, 0.49% active | activity change, % (concentration not given with the values) | AlphaScreen GST-E1A/His-CtBP binding, 1536-well; hits give low values; in the data active = activity change below about -65%; inconclusive = mostly about -30% to -63%
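In 5 uL wells, 23 nL compound meets equimolar GST-E1A and His-CtBP (5X stock 125 nM each) for 2 h, 37 °C. Beads (5X, 50 ug/mL) then 1 h, 37 °C, dark.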
Six1-Eya2 blk: qHTS Assay for Inhibitors of the Six1/Eya2 Interaction. AlphaScreen GST-Six1/His-Eya2 binding, biochemical; hits give low values. AID 651725, 2012. 360,000 tested, 0.56% active. Homeobox protein SIX1 (Homo sapiens) + Protein phosphatase EYA2 (Homo sapiens), …. activity change, % (concentration not given with the values); in the data active = activity change below about -65%; inconclusive = mostly about -30% to -63%
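Compounds are tested against tagged Six1 and Eya2 proteins bridged by glutathione donor and nickel acceptor beads; after a one-hour incubation at 37 °C without light, AlphaScreen emission is recorded.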
G9a block: qHTS Assay for Inhibitors of Histone Lysine Methyltransferase G9a. Histone-lysine N-methyltransferase EHMT2 (Homo sapiens), Q96KQ7. G9a H3K9 monomethylation, AlphaScreen, 2 h. Potency, µM (top dose mostly 102 µM), most hits filed as inhibitors. 350,000 tested, 8.8% active; also: nearly all actives have a fitted effect of over 75% in size
Target sequence (Q96KQ7 913-1193 limits assumed): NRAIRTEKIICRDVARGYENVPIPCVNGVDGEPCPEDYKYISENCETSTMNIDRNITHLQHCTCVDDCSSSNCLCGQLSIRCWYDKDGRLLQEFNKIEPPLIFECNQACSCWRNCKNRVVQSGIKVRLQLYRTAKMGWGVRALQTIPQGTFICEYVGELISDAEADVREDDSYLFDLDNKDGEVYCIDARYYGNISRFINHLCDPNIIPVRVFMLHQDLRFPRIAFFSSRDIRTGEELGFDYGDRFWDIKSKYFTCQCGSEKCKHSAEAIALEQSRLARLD
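Quantitative HTS format: methyltransferase activity on a biotin-tagged H3K9 peptide is measured by AlphaScreen, using a rabbit anti-monomethyl-H3K9 antibody with streptavidin donor and anti-IgG acceptor beads. Final levels are 20 nM enzyme, 500 nM peptide, 20 uM SAM; 2 h RT.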
HP1b chromo inh: HTS for Inhibitors of HP1-beta Chromodomain Interactions with Methylated Histone Tails | AlphaScreen HP1-beta / biotin-H3K9me3 peptide binding | Potency, µM (series often up to 114 µM), hits mostly inhibitors | 390,000 tested, 0.56% active; also: nearly all actives have a fitted effect of over 70% in size
Target sequence (P83916 whole entry, looked up): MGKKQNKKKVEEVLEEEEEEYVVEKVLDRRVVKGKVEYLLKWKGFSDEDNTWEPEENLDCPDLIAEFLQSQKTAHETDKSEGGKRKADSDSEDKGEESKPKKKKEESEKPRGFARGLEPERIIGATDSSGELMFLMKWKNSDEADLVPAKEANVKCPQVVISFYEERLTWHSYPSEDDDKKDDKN
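AlphaScreen: HP1-beta (50 nM) preformed 30 min with biotin-H3(1-18)K9me3 peptide (50 nM) in PBS pH 7.4, 0.01% Tween-20. Compound added for 30 min at RT, then streptavidin donor/nickel chelate acceptor beads (10 ug/mL) for 30 min.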
JMJD2A Tudor: qHTS Assay for Inhibitors of JMJD2A-Tudor Domain | Lysine-specific demethylase 4A (Homo sapiens), O75164 | AlphaScreen JMJD2A-Tudor / H3K4me3 peptide binding | Potency, µM (top dose mostly 114 µM), most hits filed as inhibitors | 390,000 tested, 4.4% active | AID 504339, 2011; also: nearly all actives have a fitted effect of over 50% in size
BAZ2B inh: qHTS Assay for Inhibitors of BAZ2B; Bromodomain adjacent to zinc finger domain protein 2B (Homo sapiens), Q9UIF8; AlphaScreen BAZ2B-H3K14Ac peptide displacement; Potency, µM (highest dose often 114 µM), hits mostly inhibitors; 360,000 tested, 4.4% active; AID 504333, 2011; also: nearly all actives have a fitted effect of over 60% in size
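BAZ2B 50 nM plus b-H3(5-23)K14Ac 50 nM, PBS pH 7.4/0.01% Tween-20, 30 min RT; compound added (max 110 uM), 30 min RT; streptavidin donor/Ni-chelate acceptor beads 10 ug/mL final, 20 min dark; AlphaScreen read.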
Each line names hits and unclear results; the compound was inactive in the other large screens. Most compounds without a hit are left out; they make up all but 10% or so of the library. Unless noted, calls follow the shape of the dose curve; as a rule, active = well fitted inhibition curve with a large enough effect; inconclusive = small, poorly fitted or top-dose-only effect; inactive = no such curve, though single readings can be large or run the other way.

COc1ccc(NCc2nn(CC(=O)c3ccc(Br)cc3)c3[n+]2CCCCC3)cc1	G9a block 35.5µM, JMJD2A Tudor 44.7µM, BAZ2B inh 35.5µM
Oc1c(C(Nc2ccccn2)c2ccccn2)ccc2cccnc12 (stereo not given)	CtBP-E1A blk -94.8, Six1-Eya2 blk -95.0, G9a block 31.6µM
Cc1ccc(NC(=O)c2cc(S(=O)(=O)N3CCOCC3)c(Cl)cc2Cl)cc1	none (no result: CtBP-E1A blk, Six1-Eya2 blk)
O=C(Nc1cc2c3c(c1)CC(=O)N3CCC2)c1ccco1	G9a block 35µM
CCNC(=O)c1sc(=S)n(-c2ccc(C)cc2)c1N	G9a block 31.6µM, HP1b chromo inh inconclusive
CCN(CC)S(=O)(=O)c1cccc(-c2csc(C)n2)c1	none
CCc1nn(C(C)C(=O)NCCc2ccccc2)c(=O)c2cc3occc3n12 (stereo not given)	none (no result: G9a block)
C/C(=N\NC(=O)c1cccc([N+](=O)[O-])c1)c1ccco1	none
Cc1cc(C)cc(NC(=O)Cn2nnc(C(=O)NCc3ccc(F)cc3)c2N)c1	JMJD2A Tudor 10µM
COC(=O)C1CCN(c2c([N+](=O)[O-])cc(C(F)(F)F)cc2[N+](=O)[O-])CC1	Six1-Eya2 blk inconclusive, G9a block inconclusive, HP1b chromo inh inconclusive, BAZ2B inh 35µM
CCN(CC)CCOc1ccc(/C(=C(\Cl)c2ccccc2)c2ccccc2)cc1	HP1b chromo inh inconclusive, JMJD2A Tudor 32µM, BAZ2B inh inconclusive (no result: G9a block)
O=C(Nc1cc(C(F)(F)F)cc(C(F)(F)F)c1)O[C@@H]1c2ccccc2[C@@H]2Cc3csc[n+]3[C@H]12	none (no result: G9a block, HP1b chromo inh, JMJD2A Tudor, BAZ2B inh)
CC(=O)c1cc(C(=O)Nc2ccccc2C(=O)O)oc1C	G9a block 50µM, JMJD2A Tudor 56µM
O=C(N/C=C/c1ccco1)Nc1cccc(Cl)c1	G9a block 50.1µM, JMJD2A Tudor inconclusive, BAZ2B inh inconclusive
O=C(NC1c2ccccc2-c2ccccc21)c1ccco1	JMJD2A Tudor 56.2µM
Cc1nc(CNC(=O)C2CCC(=O)N(Cc3cccc(F)c3)C2)sc1C (stereo not given)	none (no result: G9a block)
Cn1c(=O)c2c(nc(CN3CCN(C(=O)c4ccco4)CC3)n2Cc2ccc(Cl)cc2)n(C)c1=O	G9a block 50.1µM, BAZ2B inh inconclusive
COc1ccc2c(c1OC)C(=O)OC2c1ccc(O)cc1 (stereo not given)	none (no result: CtBP-E1A blk, Six1-Eya2 blk, G9a block, BAZ2B inh)
COc1ccc(-n2c(C)cc(=O)[nH]c2=O)cc1	none
COc1cccc(CNc2nc3cc(-c4cccc(C(=O)NCCO)c4)sc3c(=O)n2C)c1	none (no result: G9a block, HP1b chromo inh, JMJD2A Tudor, BAZ2B inh)
COc1cccc(-n2c(Cc3cc(=O)[nH]c(=O)[nH]3)nnc2SC(C)C)c1	G9a block 40µM
Cc1ccc(/C=N/NC(=O)c2cc(C3CC3)nc3ccccc23)o1	BAZ2B inh inconclusive
O=c1c2ccccc2n2c(-c3ccc(Cl)cc3)nnc2n1CCc1ccccc1	none (no result: CtBP-E1A blk, Six1-Eya2 blk)
CC(=O)C1=C(C)OC(N)=C(C#N)C1c1cccc([N+](=O)[O-])c1 (stereo not given)	G9a block 45µM (no result: CtBP-E1A blk)
NC(=O)C1CCN(c2c([N+](=O)[O-])cc(C(F)(F)F)cc2[N+](=O)[O-])CC1	none (no result: G9a block)
COc1ccccc1N(CC(=O)Nc1ccccc1F)S(C)(=O)=O	none (no result: CtBP-E1A blk, Six1-Eya2 blk)
COc1cc(O)c(C(CC(=O)N2CCCC(C)C2)c2ccc(N(C)C)cc2)c(OC)c1 (stereo not given)	CtBP-E1A blk inconclusive, Six1-Eya2 blk inconclusive, G9a block inconclusive, HP1b chromo inh inconclusive, JMJD2A Tudor 40µM, BAZ2B inh 50µM

Compound activity as filed in PubChem BioAssay.
